Results on six compounds are retold here after PubChem BioAssay (EPA / NIEHS).

A word on the AC50: it is the midpoint of the concentration-response curve, whichever way the signal moves.

Where “and” joins values, the source holds several entries; their conditions need not be identical. Equal values may be shown once. Some structures have more than one record in an assay (separate samples or runs), and their calls can disagree. Calls of active or inactive are those of the source. The calls were made as follows: active = hit-call score of the fitted dose curve at least 0.9, where 1 is the maximum; inactive = score below 0.9.

The nature of experiment [1]: APR_HepG2_CellLoss_72hr: Apredica 72-hour HepG2 Assay for Cell Loss (AID 2282915). Conditions: high-content imaging. In short, it runs like this: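 Cell number comes from Hoechst 33342-labelled nuclei, imaged at 20x after 3.7% formaldehyde fixation. Dosing was 0.39–200 uM, ten concentrations in duplicate, 0.5% DMSO final, for 72 h. Bidirectional fit relative to DMSO baseline.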

The nature of experiment [2]: APR_HepG2_P-H2AX_72hr: Apredica 72-hour HepG2 Assay for H2AX Phosphorylation (AID 2282916).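 Also: phospho-histone H2A.x immunostain intensity per cell marking DNA damage.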 Conditions: imaging, actives raise or lower the signal. In short, it runs like this:
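HepG2; cpd 0.39–200 uM ×10 conc, duplicates; 0.5% DMSO; 72 hr. Fix 3.7% formaldehyde 30 min RT, 0.5% Triton X-100 10 min. Anti-phospho-H2A.x 1:200 + Hoechst 2 ug/mL, 60 min RT; ArrayScan imaging.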

Experiment [3] can be described thus: APR_HepG2_MitoMembPot_72hr: Apredica 72-hour HepG2 Assay for Mitochondrial Membrane Potential (AID 2282917). The conditions noted are these: imaging, actives raise or lower the signal. The method, boiled down: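 Membrane potential read by MitoTracker Red CMXRos (250 nM, 30 min, pre-fixation) fluorescence imaging of HepG2 after 72 hr exposure. Ten concentrations, 0.39–200 uM, duplicate wells, 0.5% DMSO; fitted in both directions against DMSO baseline.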

A short description of experiment [4]: APR_HepG2_MitoticArrest_72hr: Apredica 72-hour HepG2 Assay for Mitotic Arrest (AID 2282918). The conditions noted are these: high-content imaging, actives raise or lower the signal. In short, it runs like this: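 HepG2 cells were exposed for 72 hr to compound at 0.39–200 uM (10 concentrations, duplicate) in 0.5% v/v DMSO, fixed in 3.7% formaldehyde, immunostained for phospho-histone H3 with Hoechst 33342 and imaged by high-content fluorescence; bidirectional fits versus DMSO.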

Experiment [5] can be described thus: APR_HepG2_MicrotubuleCSK_72hr: Apredica 72-hour HepG2 Assay for Microtubule CSK Stabilty (AID 2282919). Conditions: HepG2 microtubule cytoskeleton, high-content imaging, actives raise or lower the signal. In short, it runs like this:
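Read-out is tubulin fluorescence intensity from high-content imaging of HepG2 cells, with nuclei identified by Hoechst 33342. Treatment lasts 72 h at 0.39–200 uM, and curves are fitted bidirectionally against the DMSO negative control.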

Experiment [6] is described as follows: APR_HepG2_P-H2AX_24hr: Apredica 24-hour HepG2 Assay for H2AX Phosphorylation (AID 2282920). Conditions: high-content imaging, actives raise or lower the signal. In short, it runs like this: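 HepG2 human liver cells were exposed for 24 hr to compounds at 0.39–200 uM in duplicate, with 0.5% v/v DMSO final. Fixed cells were immunostained for phospho-histone H2A.x plus Hoechst 33342, imaged by HCS fluorescence, and fitted bidirectionally against DMSO.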

Experiment [7] is described as follows: APR_HepG2_StressKinase_72hr: Apredica 72-hour HepG2 Assay for Stress Kinase (AID 2282921). The conditions noted are these: HepG2 stress kinase (phospho-c-Jun) imaging, actives raise or lower the signal. In short, it runs like this: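 Dose 0.39–200 uM (10 pts, duplicate), 0.5% DMSO; 72 h; fix 3.7% formaldehyde 30 min RT; Triton permeabilize; anti-phospho-c-Jun/Cy3 + Hoechst 60 min RT; image 20x; fit gain/loss vs DMSO.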

Experiment [8] is described as follows: APR_HepG2_StressKinase_24hr: Apredica 24-hour HepG2 Assay for Stress Kinase (AID 2282922). The conditions noted are these: HepG2 stress kinase (phospho-c-Jun) imaging, actives raise or lower the signal. The method, boiled down: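 HepG2, 24 hr dosing, 0.39–200 uM in duplicate, 0.5% DMSO; formaldehyde fix (3.7%), 0.5% Triton X-100; anti-phospho-c-Jun + Cy3 secondary, Hoechst counterstain; ArrayScan imaging; bidirectional curve fit vs DMSO baseline.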

Experiment [9] is described as follows: APR_HepG2_p53Act_72hr: Apredica 72-hour HepG2 Assay for p53 Activation (AID 2282923).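 Also: average cellular p53 protein immunofluorescence intensity in HepG2 cells.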 Conditions: high-content imaging, actives raise or lower the signal. In short, it runs like this: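 10-pt conc. 0.39–200 uM, duplicate, 0.5% DMSO; 72 hr exposure; 3.7% formaldehyde fix, 0.5% Triton perm; sheep anti-p53/Cy5 + Hoechst; ArrayScan 20x, 6 images/well; gain/loss fit vs DMSO.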

Experiment [10] can be described thus: APR_HepG2_MitoMass_72hr: Apredica 72-hour HepG2 Assay for Mitochondrial Mass (AID 2282924).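 Also: MitoTracker Red CMXRos stain intensity per cell imaged as mitochondrial mass.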 The conditions noted are these: high-content imaging, actives raise or lower the signal. The method, boiled down:
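HepG2, 72 hr cmpd, 10 conc 0.39–200 uM in dup, DMSO 0.5% v/v. MitoTracker Red CMXRos 250 nM 30 min pre-fix; formaldehyde 3.7% fix 30 min RT. HCS imaging, gain/loss fit vs DMSO.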

Experiment [11] is described as follows: APR_HepG2_NuclearSize_72hr: Apredica 72-hour HepG2 Assay for Nuclear Size (AID 2282925). Conditions: high-content imaging, actives raise or lower the signal. In short, it runs like this:
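HepG2; cpd 0.39–200 uM, 10 conc, duplicate; 72 h; DMSO 0.5% v/v; fix 3.7% formaldehyde 30 min RT; Triton permeabilization; Hoechst 2 ug/mL; HCS imaging 20x; nuclear diameter; gain/loss fit vs DMSO.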

The target of experiment [12] is CCAAT/enhancer-binding protein beta (Homo sapiens) (UniProt P17676). Briefly: ATG_C_EBP_CIS: Attagene CIS-FACTORIAL HepG2 Assay for human CCAAT/Enhancer Binding Protein (C/EBP) beta (AID 2282927). Conditions: HepG2 Attagene cis-factorial transcription factor reporter; actives raise or lower the signal. In short, it runs like this:
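Endogenous transcription factor activity in human liver HepG2 cells is inferred from induction of a CEBPB-linked reporter mRNA. Exposure lasts 24 h; activity is fitted in both directions relative to DMSO.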

A short description of experiment [13]: ATG_CMV_CIS: Attagene CIS-FACTORIAL HepG2 Assay for human CMV (Internal Marker) (AID 2282928).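 Also: endpoint acts as a background internal control marker rather than a target.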 Conditions: HepG2 CMV promoter reporter, transcription factor profiling; actives raise or lower the signal. The method, boiled down:
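Cell system: HepG2, transiently transfected multiple reporter units under cis promoters. Exposure: 24 h. Detection: RT-PCR, FAM labeling, HpaI digestion, capillary electrophoresis. Analysis: bidirectional, DMSO baseline.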

For experiment [14], the target named is Aryl hydrocarbon receptor (Homo sapiens) (UniProt P35869). Briefly: ATG_Ahr_CIS: Attagene CIS-FACTORIAL HepG2 Assay for human Aryl Hydrocarbon Receptor (Ahr) (AID 2282930). The conditions noted are these: HepG2 AhR cis-factorial reporter transcription; actives raise or lower the signal. The method, boiled down:
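Transient MRTU transfection of HepG2 → 24 h compound exposure → total RNA, oligo(dT) RT → PCR, 6-FAM extension, HpaI cut → CE fluorescence. DMSO = baseline; bidirectional curve fit.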

Experiment [15] in a line: ATG_AP_1_CIS: Attagene CIS-FACTORIAL HepG2 Assay for human Activator Protein 1 (AP-1) (AID 2282931). Conditions: HepG2 Attagene cis-factorial AP-1 reporter mRNA; actives raise or lower the signal. In short, it runs like this: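 Fluorescence of labelled PCR fragments separated by capillary electrophoresis gives reporter mRNA levels. HepG2 with transfected cis-regulated reporter units, 24 h exposure; DMSO serves as baseline for bidirectional curve fits.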

Experiment [16] can be described thus: ATG_AP_2_CIS: Attagene CIS-FACTORIAL HepG2 Assay for human Activator Protein 2 (AP-2) (AID 2282932). Conditions: HepG2 AP-2 cis-reporter, Attagene transcription factor profiling; actives raise or lower the signal. The method, boiled down:
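HepG2, transient MRTU transfection, cis-regulated reporters; 24 h compound exposure; RNA isolated, RT-PCR, 6-FAM labelling, HpaI digest, CE fluorescence. DMSO = negative control/baseline, bidirectional fit.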

A short description of experiment [17]: ATG_BRE_CIS: Attagene CIS-FACTORIAL HepG2 Assay for human Bone Morphogenetic Protein (BMP) Response Element (BRE) (AID 2282933). Conditions: HepG2 BMP response element reporter, Attagene transcription factor profiling; actives raise or lower the signal. In short, it runs like this: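 Read-out: reporter mRNA induction quantified by RT-PCR and capillary electrophoresis after 24 h chemical exposure of transfected HepG2 cells. Endogenous factor activity on the BMP response element; gain or loss fitted against DMSO baseline.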

A short description of experiment [18]: ATG_CRE_CIS: Attagene CIS-FACTORIAL HepG2 Assay for human cAMP Responsive Element (CRE) binding protein 3 (AID 2282926). Conditions: HepG2 CRE cis-reporter, Attagene multiplexed mRNA; actives raise or lower the signal. In short, it runs like this:
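HepG2 cells transiently transfected with a multiplexed reporter library (CRE-driven unit among them) were dosed for 24 h. Reporter mRNA was quantified by RT-PCR, fluorescent labelling, HpaI digestion and capillary electrophoresis, with bidirectional fitting against DMSO baseline.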

Experiment [19] is described as follows: ATG_DR4_LXR_CIS: Attagene CIS-FACTORIAL HepG2 Assay for human Liver X Receptor (LXR), DR4 submotif (AID 2282929). Conditions: HepG2 Attagene DR4 cis-reporter, mRNA transcription; actives raise or lower the signal. In short, it runs like this:
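Endogenous factor activity at a DR4 cis-element is read as reporter mRNA in transiently transfected HepG2 cells. Exposure lasts 24 h; transcripts are amplified, fluorescently labelled and sized by capillary electrophoresis, with DMSO as baseline.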

Chain of Aryl hydrocarbon receptor (Homo sapiens) (P35869 whole entry, looked up): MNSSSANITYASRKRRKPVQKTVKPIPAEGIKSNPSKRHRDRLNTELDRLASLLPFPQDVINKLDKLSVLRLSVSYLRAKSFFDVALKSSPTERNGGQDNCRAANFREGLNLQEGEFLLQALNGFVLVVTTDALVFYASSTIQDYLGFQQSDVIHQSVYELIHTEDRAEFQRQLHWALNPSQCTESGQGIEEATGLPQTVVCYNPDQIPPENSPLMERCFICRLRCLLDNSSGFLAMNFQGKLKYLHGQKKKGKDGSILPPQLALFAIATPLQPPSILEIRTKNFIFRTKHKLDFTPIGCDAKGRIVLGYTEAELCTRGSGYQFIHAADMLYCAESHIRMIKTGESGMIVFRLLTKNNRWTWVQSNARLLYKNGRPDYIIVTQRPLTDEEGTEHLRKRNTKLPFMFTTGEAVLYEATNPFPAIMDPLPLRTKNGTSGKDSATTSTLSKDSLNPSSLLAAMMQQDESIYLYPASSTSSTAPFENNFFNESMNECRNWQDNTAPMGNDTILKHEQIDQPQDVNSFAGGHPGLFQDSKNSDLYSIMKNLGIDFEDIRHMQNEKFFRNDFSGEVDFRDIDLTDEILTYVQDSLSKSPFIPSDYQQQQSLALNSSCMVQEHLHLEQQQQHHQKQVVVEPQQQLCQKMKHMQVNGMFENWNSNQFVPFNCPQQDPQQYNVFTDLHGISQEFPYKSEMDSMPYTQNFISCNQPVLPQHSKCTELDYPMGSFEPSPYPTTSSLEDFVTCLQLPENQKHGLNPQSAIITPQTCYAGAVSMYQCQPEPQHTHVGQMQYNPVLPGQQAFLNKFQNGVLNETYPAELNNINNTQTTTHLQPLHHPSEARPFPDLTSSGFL
Chain of CCAAT/enhancer-binding protein beta (Homo sapiens) (P17676 whole entry, looked up): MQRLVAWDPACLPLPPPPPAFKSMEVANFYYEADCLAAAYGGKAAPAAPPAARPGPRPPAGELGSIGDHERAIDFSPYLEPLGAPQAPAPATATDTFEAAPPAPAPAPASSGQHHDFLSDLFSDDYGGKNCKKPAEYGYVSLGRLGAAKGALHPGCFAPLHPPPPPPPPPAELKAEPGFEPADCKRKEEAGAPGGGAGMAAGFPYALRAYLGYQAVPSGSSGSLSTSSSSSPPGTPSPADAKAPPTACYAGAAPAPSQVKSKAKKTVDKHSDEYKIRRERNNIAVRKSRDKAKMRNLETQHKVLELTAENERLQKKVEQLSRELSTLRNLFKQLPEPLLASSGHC

Take `O=C(c1ccc(OCCN2CCCCC2)cc1)c1c(-c2ccc(O)cc2)sc2cc(O)ccc12`: the call in experiment [1], in [2], in experiment [3], in [4], in experiment [5] and in [6] was inactive. Moreover, the result in experiment [7], in experiment [8], in experiment [9], in experiment [10], in experiment [11] and in experiment [12] was inactive. The call in experiment [13], in experiment [14], in [15], in experiment [16] and in [17] was inactive. For the same compound, the AC50 in [12] was 15.2 µM (active); in experiment [13], 14.8 µM (active) and 7.91 µM (active); in [14] it was 19.3 µM (active); in [15] it was 17.5 µM (active) and 16.9 µM (active) and 13.1 µM (active); in [16], 11.1 µM (active) and 15.4 µM (active).
For `CCCC[N+](C)(CCCC)CCCC`, the result in experiment [18], in [12], in experiment [13], in [19], in [14] and in [15] was inactive. In addition, the outcome in experiment [16] and in [17] was inactive.
For the compound `CC1=CC[C@@H](C(C)(C)O)CC1`, the compound was called inactive in experiment [18], in [12], in experiment [13], in experiment [19], in experiment [14] and in experiment [15]. Also, the outcome in [16] and in [17] was inactive.
For the compound `O=C(O)c1ccco1`, the result in [18], in [12], in experiment [13], in experiment [19], in [14] and in experiment [15] was inactive. Also, the result in experiment [16] and in experiment [17] was inactive.
As to `CCCCCCC(O)CCOC(C)=O` (configuration not stated), the result in experiment [18], in [12], in experiment [13], in experiment [19], in [14] and in [15] was inactive. Further, the outcome in experiment [16] and in [17] was inactive.
Regarding `CC/C=C\C#N`, the outcome in experiment [18], in [12], in experiment [13], in experiment [19], in [14] and in experiment [15] was inactive. In addition, the compound was classed as inactive in [16] and in experiment [17].
